Laboratory results published in ChEMBL document CHEMBL4513139, “CO-ADD screening of University of Strathclyde (UK) compounds”.
Results with a measured potency or affinity are listed apart.

Key:
[1] = test system: Klebsiella pneumoniae; conditions: Concentration 32 ug.mL-1; ASSAY_TEST Inhibition of Bacterial Growth; detection method Absorption (OD600); MEDIA CAMHB; plate type 384well; NBS; CORNING #3640; time 18 hr
[2] = test system: Candida albicans; conditions: 32 ug/mL
[3] = test system: Cryptococcus neoformans; conditions: Concentration 32 ug.mL-1; ASSAY_TEST Inhibition of Fungal Growth; detection method Resazurin; Absorption (OD600-OD570); plate type 384well; NBS; CORNING #3640

SMILES	Inhibition [1]	Inhibition [2]	Inhibition [3]
Cn1cc(NC(=O)c2cc(NC(=O)c3ccc(/C=C/c4cccc(F)c4)cc3)cn2C)cc1C(=O)NCCN1CCOCC1.O=C(O)C(F)(F)F	-2.66%	24.2%	
COc1cccc(C(=N)Nc2cc(C(=O)Nc3cc(C(=O)NCCC(=N)N)n(C)c3)n(C)c2)c1.O=C(O)C(F)(F)F.O=C(O)C(F)(F)F	100.7%	39.3%	101.54%
Cc1ncc(CNc2ccc(C(F)(F)F)cc2)c(N)n1	1.98%	0.52%	-31.34%
CC(C)CCn1cc(NC(=O)c2cc(NC(=O)c3cc(NC(=N)c4ccccc4)cn3C)cn2C)cc1C(=O)NCCCN(C)C.O=C(O)C(F)(F)F.O=C(O)C(F)(F)F	2.69%	0.79%	-53.65%
CC(C)CCc1sc(NC(=O)c2cc(NC(=O)c3cc(NC(=O)c4ccc(C(=O)O)cc4)cn3C)cn2C)nc1C(=O)NCCCN(C)C.O=C(O)C(F)(F)F	-0.94%	8.07%	-119.21%
COc1cccc(/C=C/c2ccc(C(=O)Nc3cc(C(=O)Nc4cc(C(=O)NCCN(C)C)n(C)c4)n(C)c3)cc2)c1.O=C(O)C(F)(F)F	26.76%	28.1%	101.07%
CC(=O)N(C(C)=O)c1cc(C(=O)Nc2cc(C(=O)NCCC(=N)N)n(C)c2)n(C)c1.O=C(O)C(F)(F)F	5.82%	3.85%	87.54%
CN(C)CCCNC(=O)c1cc(NC(=O)c2cc(NC(=O)CCC(=O)O)cn2C)cn1C.O=C(O)C(F)(F)F	6.24%	0.85%	-54.8%
COC(=O)CCC(=O)Nc1cc(C(=O)Nc2cc(C(=O)NCCCN(C)C)n(C)c2)n(C)c1.O=C(O)C(F)(F)F	-5.32%	0.6%	-50.28%
Cc1ncc(CO)c(N)n1	-2.19%	-0.12%	-45.32%
CN(C)CCCNC(=O)c1cc(NC(=O)c2cc(NC(=O)c3ccc(C(=O)O)cc3)cn2C)cn1C.O=C(O)C(F)(F)F	8.35%	15.6%	-106.52%
COc1cccc(C(=N)Nc2cc(C(=O)Nc3cc(C(=O)Nc4cc(C(=O)NCCCN(C)C)n(C)c4)n(C)c3)n(C)c2)c1.O=C(O)C(F)(F)F.O=C(O)C(F)(F)F	5.64%	0.48%	-103.02%
CC(C)c1sc(N)nc1C(=O)Nc1cc(C(=O)Nc2cc(C(=O)NCCN3CCOCC3)n(C)c2)n(C)c1.O=C(O)C(F)(F)F	-2.63%	3.25%	-112.04%
COc1cccc(C(=N)Nc2cc(C(=O)Nc3cc(C(=O)Nc4cn(CCCN(C)C)cn4)n(C)c3)n(C)c2)c1.O=C(O)C(F)(F)F.O=C(O)C(F)(F)F	25.01%	0.2%	-90.24%
Cn1cc(NC(=O)c2cc(NC(=O)CCC(=O)O)cn2C)cc1C(=O)NCCN1CCOCC1.O=C(O)C(F)(F)F	14.45%	1.67%	-38.65%
Cn1cc(NC(=O)c2cc(NC(=O)c3sc(N)nc3C(F)(F)F)cn2C)cc1C(=O)NCCN1CCOCC1.O=C(O)C(F)(F)F	-3.11%	1.1%	-112.77%
COCCOC1CCN(C(=O)c2cc(NC(=O)c3cc(NC(=O)c4ccc(/C=C/c5ccc(OC)cc5)cc4)cn3C)cn2C)CC1.O=S(=O)(O)O	1.91%	3.1%	97.19%
COc1cccc(C(=O)Nc2cc(C(=O)Nc3cc(C(=O)Nc4cn(CCCN(C)C)cn4)n(C)c3)n(C)c2)c1.O=C(O)C(F)(F)F	3.02%	3.2%	-93.96%
CC(=O)Nc1cc(C(=O)Nc2cc(C(=O)Nc3cc(C(=O)NCCCN(C)C)n(CCC(C)C)c3)n(C)c2)n(C)c1.O=C(O)C(F)(F)F	-0.56%	0.94%	-102.49%
CC(C)CCc1sc(NC(=O)c2cc(NC(=O)c3ccc(/C=C/c4cc5ccccc5nc4On4nnc5ccccc54)cc3)cn2C)nc1C(=O)NCCN1CCOCC1.O=C(O)C(F)(F)F	-11.86%	12.3%	0.39%
CC(C)CCc1sc(NC(=O)c2cc(NC(=O)c3cc(NC(=O)CCC(=O)O)cn3C)cn2C)nc1C(=O)NCCCN(C)C.O=C(O)C(F)(F)F	2.15%	2.8%	-103.67%
COC(=O)c1ccc(C(=O)Nc2cc(C(=O)Nc3cc(C(=O)NCCCN(C)C)n(C)c3)n(C)c2)cc1.O=C(O)C(F)(F)F	6.59%	1.31%	-107.28%
Cc1ncc(CNc2ccc(Cl)cc2)c(N)n1	5.04%	-0.54%	-54.67%
COc1cccc(C(=N)Nc2cc(C(=O)Nc3cc(C(=O)Nc4cc(C(=O)NCCCN5CCOCC5)n(C)c4)n(C)c3)n(C)c2)c1.O=C(O)C(F)(F)F.O=C(O)C(F)(F)F	14.25%	1.73%	-103.93%
Cc1ncc(Cn2cc(CCCCO)nn2)c(N)n1	1.98%	2.99%	-60.21%
Cc1ncc(Cn2cc(CCC(=O)O)nn2)c(N)n1.O=C(O)C(F)(F)F	-1.46%	2.33%	-50.97%

SMILES	Inhibition [1]	Inhibition [2]	Inhibition [3]
COc1ccc(/C=C(/C(=O)Nc2cc(C(=O)Nc3cc(C(=O)NCCCN(C)C)n(C)c3)n(C)c2)c2ccc(OC)cc2)cc1.O=C(O)C(F)(F)F	4.2%	1.83%	-5.3%
Cc1ncc(Cn2cc(CCCN)nn2)c(N)n1.Cl	-8.29%	3.42%	-41.75%
CC(C)c1sc(N)nc1C(=O)Nc1cc(C(=O)NCCN2CCOCC2)n(C)c1.O=C(O)C(F)(F)F	8.18%	3.26%	-97.94%
CCOC(=O)c1cc(NC(=O)c2cc(NC(=O)c3nc(N)sc3C(C)C)cn2C)cn1C	11.43%	4.33%	-54.98%
CCOC(=O)CCC(NC(=O)c1ccc(NCc2cn(Cc3cnc(C)nc3N)nn2)cc1)C(=O)OCC (stereo not given)	-10.59%	5.67%	-67.67%
Cc1ncc(Cn2cc(CCO)nn2)c(N)n1	-3.23%	0.2%	-50.84%
CC(=O)Nc1cc(C(=O)Nc2cc(C(=O)Nc3cc(C(=O)NCCCN(C)C)n(C)c3)n(C)c2)n(C)c1.O=C(O)C(F)(F)F	11.92%	0.65%	-116.29%
Cc1ncc(Cn2cc(CO)nn2)c(N)n1	-6.43%	1.92%	-37.01%
Cc1ncc(CNc2cccc(F)c2)c(N)n1	9.56%	1.91%	-50.34%
Cn1cc(NC(=O)c2cc(NC(=O)c3sc(N)nc3C(F)(F)F)cn2C)cc1C(=O)NCCC(=N)N.O=C(O)C(F)(F)F	-8.6%	5.72%	-104.75%
COC(=O)CCC(=O)Nc1cc(C(=O)Nc2cc(C(=O)NCCN3CCOCC3)n(C)c2)n(C)c1.O=C(O)C(F)(F)F	8.45%	1.41%	-63.38%
COCCOC1CCN(C(=O)c2cc(NC(=O)c3cc(NC(=O)c4ccc(/C=C/c5cnc6ccccc6c5)cc4)cn3C)cn2C)CC1	10.84%	3.83%	112.33%
Cn1cc(NC(=O)c2cc(NC(=O)c3cc(NC(=O)c4ccc(Cl)cc4Cl)cn3C)cn2C)cc1C(=O)NCCN1CCOCC1.O=C(O)C(F)(F)F	11.99%	9.71%	9.62%
CCOC(=O)c1cc(NC(=O)c2cc(NC(=O)c3nc(N)sc3CCC(C)C)cn2C)cn1C	9.93%	2.98%	-84.96%
CC(=N)Nc1cc(C(=O)Nc2cc(C(=O)Nc3cc(C(=O)NCCN4CCOCC4)n(C)c3)n(C)c2)n(C)c1.O=C(O)C(F)(F)F.O=C(O)C(F)(F)F	13.68%	2.29%	-100.58%
CN(C)CCCNC(=O)c1cc(NC(=O)c2cc(NC(=O)c3cc(NC(=N)N)cn3C)cn2C)cn1C.O=C(O)C(F)(F)F.O=C(O)C(F)(F)F	7.81%	2.03%	-105.56%
CCOC(=O)c1cc(NC(=O)c2cc(NC(=O)c3sc(N)nc3C(F)(F)F)cn2C)cn1C	7.86%	4.58%	-88.19%
CC(C)CCc1sc(N)nc1C(=O)Nc1cc(C(=O)Nc2cc(C(=O)NCCN3CCOCC3)n(C)c2)n(C)c1.O=C(O)C(F)(F)F	5.14%	4.42%	-77.2%
Cc1ncc(CNc2ccc(C(C)(C)C)cc2)c(N)n1	2.67%	-0.83%	-46.61%
Cc1ncc(CNc2ccccc2F)c(N)n1	12.81%	1.65%	-54.68%
Cc1ncc(Cn2cc(CCCO)nn2)c(N)n1	-1.34%	0.26%	-29.76%
Cc1ncc(Cn2cc(CC(N)C(=O)O)nn2)c(N)n1.Cl (stereo not given)	-13.87%	2.15%	-37.7%
COC(=O)c1ccc(C(=O)Nc2cc(C(=O)Nc3cc(C(=O)NCCN4CCOCC4)n(C)c3)n(C)c2)cc1.O=C(O)C(F)(F)F	8.44%	7.27%	-98.27%
CC(C)c1sc(NC(=O)c2cc(NC(=O)c3cc(NC(=O)c4cnc(Cl)c(Cl)c4)cn3C)cn2C)nc1C(=O)NCCCN(C)C.O=C(O)C(F)(F)F	-2.83%	7.37%	12.34%
COC(=O)CCC(=O)Nc1cc(C(=O)Nc2cc(C(=O)NCCC(=N)N)n(C)c2)n(C)c1.O=C(O)C(F)(F)F	5.44%	2.68%	-68.45%
Cc1ncc(CNc2ccc(F)cc2)c(N)n1	12.64%	4.55%	-57.63%
